A short description of experiment [1]: ATG_CRE_CIS: Attagene CIS-FACTORIAL HepG2 Assay for human cAMP Responsive Element (CRE) binding protein 3 (AID 2282926). To be noted: HepG2 CRE cis-reporter, Attagene multiplexed mRNA; actives raise or lower the signal. A digest of the protocol: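 Capillary electrophoresis of 6-FAM-labelled, HpaI-digested PCR products quantified reporter transcripts. These came from HepG2 transiently transfected with cis-element reporters and exposed to test chemicals for 24 hours, with DMSO defining baseline activity.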

A short description of experiment [2]: ATG_CMV_CIS: Attagene CIS-FACTORIAL HepG2 Assay for human CMV (Internal Marker) (AID 2282928).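 Note: endpoint acts as a background internal control marker rather than a target.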 To be noted: HepG2 CMV promoter reporter, transcription factor profiling; actives raise or lower the signal. A digest of the protocol: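 Reporter transcripts from transfected HepG2 cells are isolated after 24 h of chemical dosing, reverse-transcribed and amplified. Fragments labeled with 6-FAM are cut with HpaI and quantified by capillary electrophoresis; DMSO defines baseline.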

Experiment [3] in a line: ATG_BRE_CIS: Attagene CIS-FACTORIAL HepG2 Assay for human Bone Morphogenetic Protein (BMP) Response Element (BRE) (AID 2282933). To be noted: HepG2 BMP response element reporter, Attagene transcription factor profiling; actives raise or lower the signal. In outline: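 Transient MRTU transfection of human HepG2 liver cells; 24 h compound treatment; total RNA isolated, reverse-transcribed, PCR-amplified, 6-FAM labelled, HpaI-cut, capillary electrophoresis. DMSO = negative control/baseline, bidirectional fit.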

Experiment [4] is described as follows: ATG_Ets_CIS: Attagene CIS-FACTORIAL HepG2 Assay for human Erythroblast Transformation Specific (ETS) (AID 2282941). To be noted: HepG2 ETS cis-reporter transcription, actives raise or lower the signal. In outline: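 Bidirectional fit versus DMSO of reporter mRNA signal, detected by RT-PCR and capillary electrophoresis in HepG2 cells transiently transfected with cis-element reporters and dosed 24 h.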

For experiment [5], the target named is Hepatocyte nuclear factor 3-beta (Homo sapiens) (UniProt Q9Y261). The experiment can be described thus: ATG_FoxA2_CIS: Attagene CIS-FACTORIAL HepG2 Assay for human Forkhead box A2 (FOXA2) (AID 2282942). Conditions: HepG2 cis-reporter transcription factor activity, 24 h; actives raise or lower the signal. A digest of the protocol:
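Endogenous transcription factor activity is captured via cis-element-driven reporter transcripts in transfected HepG2. Total RNA taken at 24 h post-dosing; labelled RT-PCR products resolved by capillary electrophoresis. Gain or loss fitted versus DMSO.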

Experiment [6] can be described thus: ATG_GATA_CIS: Attagene CIS-FACTORIAL HepG2 Assay for human GATA Binding Protein (AID 2282944). Conditions: HepG2 GATA cis-element reporter, Attagene multiplex mRNA; actives raise or lower the signal. In outline: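 Transient MRTU transfection, HepG2, 24 h compound exposure. Total RNA → oligo(dT) RT → PCR → 6-FAM primer extension → HpaI cut → CE. Bidirectional fit vs DMSO.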

In experiment [7] the target is Hypoxia-inducible factor 1-alpha (Homo sapiens) (UniProt Q16665). Description: ATG_HIF1a_CIS: Attagene CIS-FACTORIAL HepG2 Assay for human Hypoxia Inducible Factor 1 (HIF1A) (AID 2282951). To be noted: HepG2 Attagene cis-factorial HIF1a reporter transcription; actives raise or lower the signal. In outline: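 Activity is fitted in both directions relative to DMSO. Reporter transcripts are read by RT-PCR, fluorescent primer extension and capillary electrophoresis after 24 h chemical treatment. The cells are HepG2 carrying transiently transfected cis-element-driven reporter units responding to endogenous factors.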
Sequence of Hypoxia-inducible factor 1-alpha (Homo sapiens) (Q16665 whole entry, looked up): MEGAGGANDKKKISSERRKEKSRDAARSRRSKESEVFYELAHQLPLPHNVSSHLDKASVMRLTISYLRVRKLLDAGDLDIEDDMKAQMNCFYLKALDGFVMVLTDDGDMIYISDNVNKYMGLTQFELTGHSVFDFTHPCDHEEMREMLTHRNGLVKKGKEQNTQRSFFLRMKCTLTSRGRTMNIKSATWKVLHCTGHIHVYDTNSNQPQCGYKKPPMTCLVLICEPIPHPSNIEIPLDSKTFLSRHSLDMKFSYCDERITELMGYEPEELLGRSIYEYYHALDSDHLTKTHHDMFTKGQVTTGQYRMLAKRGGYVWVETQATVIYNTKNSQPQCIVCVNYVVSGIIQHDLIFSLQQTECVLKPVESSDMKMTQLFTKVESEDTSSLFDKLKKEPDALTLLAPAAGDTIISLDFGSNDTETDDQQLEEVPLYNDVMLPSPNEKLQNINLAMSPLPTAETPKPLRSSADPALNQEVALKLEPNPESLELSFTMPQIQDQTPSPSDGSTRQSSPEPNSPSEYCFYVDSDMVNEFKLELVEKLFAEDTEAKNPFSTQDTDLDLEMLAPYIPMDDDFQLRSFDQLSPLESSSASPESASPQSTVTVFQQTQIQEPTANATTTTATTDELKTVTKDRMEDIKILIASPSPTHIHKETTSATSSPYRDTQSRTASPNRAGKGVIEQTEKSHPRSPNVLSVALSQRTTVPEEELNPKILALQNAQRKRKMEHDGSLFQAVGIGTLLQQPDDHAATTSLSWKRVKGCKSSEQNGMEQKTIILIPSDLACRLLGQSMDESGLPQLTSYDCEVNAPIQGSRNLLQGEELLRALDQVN

In experiment [8] the target is Hepatocyte nuclear factor 6 (Homo sapiens) (UniProt Q9UBC0). Description: ATG_HNF6_CIS: Attagene CIS-FACTORIAL HepG2 Assay for human Hepatocyte Nuclear Factor 6 (HNF6) (AID 2282952). Conditions: HepG2 Attagene cis-factorial HNF6 reporter transcription; actives raise or lower the signal. A digest of the protocol:
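Activity values derive from bidirectional fitting against DMSO of reporter mRNA levels, measured by capillary electrophoresis of labelled RT-PCR products from HepG2 cells exposed 24 h.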

Experiment [9] deals with Heat shock factor protein 1 (Homo sapiens) (UniProt Q00613). Description: ATG_HSE_CIS: Attagene CIS-FACTORIAL HepG2 Assay for human Heat Shock Transcription Factor 1 (HSE) (AID 2282953). Conditions: HepG2 HSE cis-reporter, Attagene RNA transcription; actives raise or lower the signal. A digest of the protocol:
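HepG2, transient MRTU transfection, cis-promoter reporters (endogenous TF activity). 24 h compound. RNA → oligo(dT) RT → PCR → 6-FAM primer extension → HpaI cut → CE. Bidirectional fit vs DMSO.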

Experiment [10] in a line: ATG_MRE_CIS: Attagene CIS-FACTORIAL HepG2 Assay for human Metal Responsive Element (MRE) (AID 2282954). To be noted: HepG2 MRE cis-reporter transcription, Attagene multiplex; actives raise or lower the signal. In outline: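 RT-PCR/capillary electrophoresis readout of reporter mRNA, 24 h post-dosing, in HepG2 cells transfected with multiplexed cis-regulated reporter constructs. Gain or loss of signal fitted bidirectionally against DMSO baseline.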

In experiment [11] the target is Paired box protein Pax-6 (Homo sapiens) (UniProt P26367). The experiment can be described thus: ATG_Pax6_CIS: Attagene CIS-FACTORIAL HepG2 Assay for human Paired Box 6 (PAX6) (AID 2282956). To be noted: HepG2 CIS-FACTORIAL PAX6 reporter transcription, RNA readout; actives raise or lower the signal. In outline: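 DMSO-referenced bidirectional fits of reporter mRNA fluorescence; HepG2 with transient cis-promoter MRTUs, 24 h post-dose, RT-PCR plus capillary electrophoresis detection.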
Sequence of Paired box protein Pax-6 (Homo sapiens) (P26367 whole entry, looked up): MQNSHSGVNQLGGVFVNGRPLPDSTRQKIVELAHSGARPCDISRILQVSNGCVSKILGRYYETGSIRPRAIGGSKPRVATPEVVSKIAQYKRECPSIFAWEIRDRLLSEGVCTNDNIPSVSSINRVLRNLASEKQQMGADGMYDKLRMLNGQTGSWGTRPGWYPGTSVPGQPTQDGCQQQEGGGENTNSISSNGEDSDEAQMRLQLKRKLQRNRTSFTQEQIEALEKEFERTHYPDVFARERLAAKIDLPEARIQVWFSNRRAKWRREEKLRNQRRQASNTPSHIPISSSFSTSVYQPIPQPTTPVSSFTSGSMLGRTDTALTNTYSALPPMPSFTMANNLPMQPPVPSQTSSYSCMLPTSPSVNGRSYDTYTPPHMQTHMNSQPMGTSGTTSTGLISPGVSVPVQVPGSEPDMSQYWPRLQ

Experiment [12] is described as follows: ATG_SREBP_CIS: Attagene CIS-FACTORIAL HepG2 Assay for human Sterol Regulatory Element Binding (SREBP) (AID 2282962). Conditions: HepG2 Attagene cis-factorial SREBP reporter, mRNA; actives raise or lower the signal. In outline: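 In this cis-format assay, HepG2 liver cells express reporters controlled by promoter elements responsive to native transcription factors. Exposure lasts 24 h; reporter mRNA fluorescence from capillary electrophoresis gives the signal, fitted bidirectionally against DMSO.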

A short description of experiment [13]: ATG_VDRE_CIS: Attagene CIS-FACTORIAL HepG2 Assay for human Vitamin D Receptor Element (VDRE) (AID 2282968). To be noted: HepG2 VDRE cis-reporter transcription, actives raise or lower the signal. In outline:
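Transient MRTU transfection of HepG2, 24 h compound exposure. Readout: reporter transcripts via RT-PCR and capillary electrophoresis, fluorescence. Bidirectional fit vs DMSO.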

Experiment [14] can be described thus: ATG_NF_kB_CIS: Attagene CIS-FACTORIAL HepG2 Assay for human Nuclear Factor Kappa B (NF-kB) (AID 2282991). To be noted: HepG2 Attagene cis-factorial NF-kB reporter mRNA; actives raise or lower the signal. In outline:
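Readout is reporter transcript level, gain or loss versus DMSO, measured 24 h post-dose via RT-PCR, fluorescent labelling and capillary electrophoresis. Human HepG2 liver cells carried transiently transfected CIS reporter constructs reflecting endogenous factors.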

Experiment [15] is described as follows: ATG_NRF2_ARE_CIS: Attagene CIS-FACTORIAL HepG2 Assay for human Nuclear Factor Erythroid 2 Related Factor 2 (NFR2) response to Antioxidant Response Elements (ARE) (AID 2282992). Conditions: HepG2 Attagene ARE/NRF2 reporter, transcription factor activity; actives raise or lower the signal. In outline: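 Using transiently transfected HepG2 cells exposed for 24 h, reporter mRNA levels were determined by RT-PCR with fluorescent primer extension and capillary electrophoresis, analysed for gain or loss of signal against DMSO.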

Experiment [16] has as its target Cellular tumor antigen p53 (Homo sapiens) (UniProt P04637). Description: ATG_p53_CIS: Attagene CIS-FACTORIAL HepG2 Assay for human p53 Transcription Factor (AID 2282994). Conditions: HepG2 p53 cis-element reporter, Attagene mRNA; actives raise or lower the signal. In outline: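 In HepG2 cells, reporter transcription units under cis-regulatory promoters were transiently introduced. Following 24 h treatment, RNA was processed to labelled, digested cDNA fragments read by capillary electrophoresis; fitting was bidirectional versus DMSO.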

Experiment [17] can be described thus: ATG_XTT_Cytotoxicity: Cytotoxicity Assessment in the Attagene TRANS-FACTORIAL HepG2 Assay (AID 2283584; active = hit-call score of the fitted dose curve at least 0.9, where 1 is the maximum;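 for AC50: cells exposed to compound for 24 h before reading; active means loss of viability signal versus DMSO baseline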). In outline: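 HepG2 human liver cells, transiently transfected with multiple GAL4-UAS reporter units, were dosed and read at 24 h by XTT as cell number. Loss of signal was fitted relative to DMSO negative control baseline.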
Experiment [18] has as its target Aryl hydrocarbon receptor (Homo sapiens) (UniProt P35869). The experiment can be described thus: ATG_Ahr_CIS: Attagene CIS-FACTORIAL HepG2 Assay for human Aryl Hydrocarbon Receptor (Ahr) (AID 2282930). Conditions: HepG2 AhR cis-factorial reporter transcription; actives raise or lower the signal. A digest of the protocol:
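Read-out: reporter mRNA quantified by RT-PCR with fluorescent primer extension and capillary electrophoresis. Human HepG2 liver cells carried transfected cis-promoter reporter units and were exposed to chemical for 24 h; gain or loss fitted relative to DMSO.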

Experiment [19] in a line: ATG_FoxO_CIS: Attagene CIS-FACTORIAL HepG2 Assay for human Forkhead box O (FoxO) (AID 2282943). To be noted: HepG2 Attagene cis-reporter, FoxO element, mRNA; actives raise or lower the signal. In outline: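 Read-out: fluorescence of 6-FAM-labelled reporter cDNA fragments resolved by capillary electrophoresis. Transiently transfected HepG2 cells were dosed for 24 h; activity fitted in both directions relative to DMSO controls.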

Experiment [20] is described as follows: ATG_AP_1_CIS: Attagene CIS-FACTORIAL HepG2 Assay for human Activator Protein 1 (AP-1) (AID 2282931). Conditions: HepG2 Attagene cis-factorial AP-1 reporter mRNA; actives raise or lower the signal. In outline: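 Readout is reporter transcript level from endogenous transcription factor activity, quantified by RT-PCR with fluorescent primer extension and capillary electrophoresis. Transiently transfected HepG2 cells, 24 h exposure. Curves fitted both directions versus DMSO.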

The structures appear in SMILES notation. Results filed as inconclusive are left out. Calls of active or inactive are those of the source. Rule for the calls, unless noted: active = hit-call score of the fitted dose curve at least 0.9, where 1 is the maximum; inactive = score below 0.9.

Sequence of Hepatocyte nuclear factor 6 (Homo sapiens) (Q9UBC0 whole entry, looked up): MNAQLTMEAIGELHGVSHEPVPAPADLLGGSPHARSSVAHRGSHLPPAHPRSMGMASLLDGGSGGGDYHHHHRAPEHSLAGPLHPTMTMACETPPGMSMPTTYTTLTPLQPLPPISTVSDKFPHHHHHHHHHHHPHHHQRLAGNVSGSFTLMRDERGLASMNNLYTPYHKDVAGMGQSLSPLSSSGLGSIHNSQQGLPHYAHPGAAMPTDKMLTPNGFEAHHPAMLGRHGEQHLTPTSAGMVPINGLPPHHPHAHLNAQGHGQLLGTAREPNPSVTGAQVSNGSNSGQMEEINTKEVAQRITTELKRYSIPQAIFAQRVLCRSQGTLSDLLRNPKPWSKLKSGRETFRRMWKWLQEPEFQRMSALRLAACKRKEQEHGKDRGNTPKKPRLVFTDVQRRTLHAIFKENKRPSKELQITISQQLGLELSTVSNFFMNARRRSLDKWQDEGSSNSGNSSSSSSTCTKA
Sequence of Aryl hydrocarbon receptor (Homo sapiens) (P35869 whole entry, looked up): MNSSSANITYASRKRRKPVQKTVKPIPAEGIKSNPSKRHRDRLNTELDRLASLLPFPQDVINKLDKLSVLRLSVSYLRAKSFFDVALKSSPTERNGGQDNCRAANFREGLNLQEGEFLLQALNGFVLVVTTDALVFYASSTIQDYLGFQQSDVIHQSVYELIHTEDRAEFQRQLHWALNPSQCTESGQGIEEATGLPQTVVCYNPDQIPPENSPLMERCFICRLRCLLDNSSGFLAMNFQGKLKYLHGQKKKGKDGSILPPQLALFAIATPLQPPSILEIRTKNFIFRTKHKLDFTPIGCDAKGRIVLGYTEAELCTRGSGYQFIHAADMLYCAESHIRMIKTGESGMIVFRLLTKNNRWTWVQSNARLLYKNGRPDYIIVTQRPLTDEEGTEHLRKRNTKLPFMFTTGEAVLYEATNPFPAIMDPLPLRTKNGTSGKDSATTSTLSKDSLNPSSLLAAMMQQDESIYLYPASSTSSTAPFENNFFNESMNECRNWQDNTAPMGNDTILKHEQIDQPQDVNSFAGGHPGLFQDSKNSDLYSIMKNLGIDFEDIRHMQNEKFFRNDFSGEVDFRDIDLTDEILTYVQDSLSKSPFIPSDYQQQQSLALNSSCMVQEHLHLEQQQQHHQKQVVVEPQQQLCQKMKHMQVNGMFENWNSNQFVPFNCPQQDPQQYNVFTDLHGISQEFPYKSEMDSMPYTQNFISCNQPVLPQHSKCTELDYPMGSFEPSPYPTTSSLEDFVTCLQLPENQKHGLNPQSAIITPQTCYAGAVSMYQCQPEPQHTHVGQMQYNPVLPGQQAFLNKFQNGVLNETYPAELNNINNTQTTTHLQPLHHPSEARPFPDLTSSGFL
Sequence of Hepatocyte nuclear factor 3-beta (Homo sapiens) (Q9Y261 whole entry, looked up): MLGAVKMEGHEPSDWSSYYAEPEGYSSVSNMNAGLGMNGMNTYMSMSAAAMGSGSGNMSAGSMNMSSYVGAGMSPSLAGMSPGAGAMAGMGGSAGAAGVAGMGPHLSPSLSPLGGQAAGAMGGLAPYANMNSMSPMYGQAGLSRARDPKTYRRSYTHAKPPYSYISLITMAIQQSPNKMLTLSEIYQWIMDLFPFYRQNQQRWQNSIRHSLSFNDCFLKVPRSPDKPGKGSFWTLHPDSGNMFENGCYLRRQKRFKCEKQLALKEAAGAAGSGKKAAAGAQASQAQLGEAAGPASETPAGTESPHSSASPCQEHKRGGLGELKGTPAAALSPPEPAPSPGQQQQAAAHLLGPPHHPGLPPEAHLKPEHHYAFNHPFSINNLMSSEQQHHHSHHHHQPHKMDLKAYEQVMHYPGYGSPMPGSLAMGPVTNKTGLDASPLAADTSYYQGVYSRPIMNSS
Sequence of Heat shock factor protein 1 (Homo sapiens) (Q00613 whole entry, looked up): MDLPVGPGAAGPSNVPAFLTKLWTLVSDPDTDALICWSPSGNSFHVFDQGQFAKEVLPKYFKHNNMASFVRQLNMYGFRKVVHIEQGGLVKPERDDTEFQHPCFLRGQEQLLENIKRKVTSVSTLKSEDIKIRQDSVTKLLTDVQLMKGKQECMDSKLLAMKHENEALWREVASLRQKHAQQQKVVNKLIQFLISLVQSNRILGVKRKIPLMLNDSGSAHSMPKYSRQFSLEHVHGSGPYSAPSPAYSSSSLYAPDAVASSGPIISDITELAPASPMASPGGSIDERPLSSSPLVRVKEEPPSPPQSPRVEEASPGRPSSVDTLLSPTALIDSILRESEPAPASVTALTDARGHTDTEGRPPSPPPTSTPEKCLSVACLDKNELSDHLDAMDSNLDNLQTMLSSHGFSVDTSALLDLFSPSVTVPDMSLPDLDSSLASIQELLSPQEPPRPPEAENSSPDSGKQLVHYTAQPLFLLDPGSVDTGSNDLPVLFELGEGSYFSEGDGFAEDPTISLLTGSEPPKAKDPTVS
Sequence of Cellular tumor antigen p53 (Homo sapiens) (P04637 whole entry, looked up, the tested form may be a part): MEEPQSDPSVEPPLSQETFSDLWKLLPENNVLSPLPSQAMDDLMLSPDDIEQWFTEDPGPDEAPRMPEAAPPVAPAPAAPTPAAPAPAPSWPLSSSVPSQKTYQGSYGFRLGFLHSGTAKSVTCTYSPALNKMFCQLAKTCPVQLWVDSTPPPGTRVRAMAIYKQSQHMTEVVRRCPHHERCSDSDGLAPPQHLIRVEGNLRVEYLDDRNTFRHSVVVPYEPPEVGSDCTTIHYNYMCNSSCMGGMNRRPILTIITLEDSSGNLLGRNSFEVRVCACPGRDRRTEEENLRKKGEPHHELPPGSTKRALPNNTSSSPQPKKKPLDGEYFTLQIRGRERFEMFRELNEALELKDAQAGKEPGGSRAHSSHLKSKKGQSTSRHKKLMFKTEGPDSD

Usually AC50 stands for the concentration at which the activity in the assay is half-maximal. Turning to `O=[N+]([O-])C=Cc1ccccc1`, the AC50 in [1] is 20 µM (active); in experiment [3], 44.2 µM (active); in [5], 22.7 µM (active); in experiment [6] it was 22.1 µM (active); in experiment [9] it was 11.4 µM (active); in experiment [10], 13.3 µM (active). Moreover, the AC50 in experiment [11] is 21.1 µM (active); in experiment [13], 10.7 µM (active); in [14] it was 34.7 µM (active); in experiment [16], 20.2 µM (active); in [17], 75.7 µM (active). The compound was called inactive in experiment [2], in experiment [4], in [7], in experiment [8], in [12] and in experiment [15].
As for `O=[N+]([O-])c1cc([N+](=O)[O-])c2ccccc2c1`, the compound was called inactive in experiment [1], in [4], in experiment [5], in experiment [19], in [6] and in [7]. Besides, the outcome in experiment [8], in experiment [9], in experiment [10], in [11], in experiment [12] and in [13] was inactive. Also, the compound was classed as inactive in experiment [14] and in experiment [16]. In addition, the concentration at half-maximal activity (AC50) in experiment [18] was 8.37 µM (active); in experiment [15], 3.1 µM (active).
For the compound `CCCCCCCCCCCCCCCC[N+](C)(C)C`, the AC50 is 48.9 µM (active) in [1]; 35.5 µM (active) in experiment [18]; 100 µM (active) in experiment [4]; 26.6 µM (active) in experiment [6]; 100 µM (active) in experiment [8]; 25.5 µM (active) in [10]. Further, the results for the half-maximal activity concentration (AC50) in experiment [13], in experiment [14] and in experiment [17] were 9.16 µM (active), 53.4 µM (active) and 36.9 µM (active), respectively. Moreover, the outcome in [5], in experiment [19], in [7], in [9], in experiment [11] and in experiment [12] was inactive. For the same compound, in [15], the call was inactive.
For the compound `ClC1=C(Cl)[C@]2(Cl)[C@@H]3[C@@H](Cl)[C@H](Cl)C[C@@H]3[C@@]1(Cl)C2(Cl)Cl`, the compound was classed as inactive in [1], in experiment [2], in [20], in experiment [5], in experiment [19] and in experiment [6]. Besides, the call in experiment [8], in [9], in experiment [12], in experiment [13], in experiment [14] and in experiment [15] was inactive. Moreover, the result in [16] was inactive. Moreover, the AC50 in experiment [7] was 36.6 µM (active).
`CCCCCCC1CCOC1=O` (stereo not given): the call in experiment [1], in [18], in experiment [20], in experiment [3], in experiment [4] and in experiment [19] was inactive. Moreover, the call in experiment [6], in experiment [7], in experiment [8], in experiment [9], in experiment [10] and in [12] was inactive. The compound was classed as inactive in experiment [13], in experiment [14], in experiment [15], in experiment [16] and in experiment [17].
For the compound `[Cl][Sb]([Cl])[Cl]`, the call in experiment [1], in experiment [18], in [3], in [5], in experiment [6] and in experiment [7] was inactive. For the same compound, the result in experiment [8], in experiment [10], in experiment [12] and in experiment [17] was inactive. In addition, the AC50 is 100 µM (active) in experiment [20]; 169 µM (active) in experiment [9]; 133 µM (active) in experiment [11]; 1.72 µM (active) in experiment [15]; 180 µM (active) in experiment [16].

These data come from PubChem BioAssay (EPA / NIEHS).
